Screens from PubChem BioAssay.
This is a sample that favours compounds with a hit; in the whole collection about 19% have one here.
TGFb SMAD3 inh – TGF-b pathway inhibition; HepG2 CAGA-GFP TGF-b/SMAD3 reporter, GFP fluorescence, 18 h; TGF-beta stimulated, 500 pg/mL final; Potency, µM (series often up to 46.1 µM), without a hit: at the highest dose activity, negative = inhibition, most hits filed as inhibitors; hit rate 1.2% among 410,000; AID 588855; note: potency is the fitted concentration of half-maximal effect; % is set by controls: 0 for no effect and ±100 for the full control effect; nearly all actives have a fitted effect of over 65% in size
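HEPG2 CAGA-GFP reporter cells (1000/well, DMEM with 1% FBS) received compounds, then recombinant TGF-beta at 500 pg/mL final for 18 hours at 37 degrees C. Per-cell GFP summed per well was normalised to unstimulated and stimulated DMSO controls before curve fitting.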
HepG2 tox – HepG2 cytotoxicity, counter-screen for TGF-b inhibitors; Potency, µM (highest dose often 46.1 µM), for inactives: top-dose activity change, negative = cytotoxicity, usual class: cytotoxic; HepG2 CAGA-GFP viability, ATP luminescence, 18 h; AID 588856; hit rate 0.76% among 410,000; note: potency is the fitted concentration of half-maximal effect
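HepG2 CAGA-GFP cells (1000/well, DMEM with 1% FBS) received compound, then TGF-beta at 500 pg/mL final, and were incubated 18 hours at 37 degrees C. Viability was read by CellTiter-Glo luminescence. Media-only wells were set as complete cell-killing and DMSO as no toxicity.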
IL-1B inflam inh – inflammasome signaling inhibition, IL-1 beta readout. activity change, % at 57.5 µM. THP-1 LPS/ATP IL-1B secretion, AlphaLISA, 16 h; hits give low values. hit rate 4.7% among 360,000; in the data active = activity change below about -50%; inconclusive = mostly about -30% to -49%; note: % is set by controls: 0 for no effect and ±100 for the full control effect
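Secreted IL-1B measured by AlphaLISA bead assay after 16 h compound exposure of THP-1 cells; compounds (final up to 57.5 uM) added 1 h before LPS (250 ng/mL) and ATP (1.25 mM) stimulation; lower signal means less secretion.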
DT40 TDP1 no CPT – qHTS for Inhibitors of human tyrosyl-DNA phosphodiesterase 1 (TDP1): qHTS in cells in absence of CPT. DT40 Tdp1-/- hTDP1 cells, no CPT, ATP luminescence, 48 h. Potency, µM (top dose mostly 46.2 µM), for the others: at the top dose activity change, negative = growth inhibition, hits mostly inhibitors. hit rate 15% among 420,000. AID 686978, 2013; note: potency is the fitted concentration of half-maximal effect; % is set by controls: 0 for no effect and ±100 for the full control effect; nearly all actives have a fitted effect of over 55% in size
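Cells were dispensed at 400 per well, compounds added by pin tool, plates incubated ≥48 hr at 37 °C, then CellTiter-Glo added for 30 min at room temperature before luminescence reading. Line: DT40 Tdp1-/- complemented with hTDP1; camptothecin omitted.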
ASM inhibitor – blocks human secretory acid sphingomyelinase; hit rate 0.006% among 340,000; placental ASM, HMU-PC fluorogenic substrate, 60 min; Potency, µM (series often up to 57.5 µM), without a hit: at the top dose activity change, negative = inhibition, usual class: inhibitors; note: potency is the fitted concentration of half-maximal effect
Target sequence (P17405 47-631 limits assumed): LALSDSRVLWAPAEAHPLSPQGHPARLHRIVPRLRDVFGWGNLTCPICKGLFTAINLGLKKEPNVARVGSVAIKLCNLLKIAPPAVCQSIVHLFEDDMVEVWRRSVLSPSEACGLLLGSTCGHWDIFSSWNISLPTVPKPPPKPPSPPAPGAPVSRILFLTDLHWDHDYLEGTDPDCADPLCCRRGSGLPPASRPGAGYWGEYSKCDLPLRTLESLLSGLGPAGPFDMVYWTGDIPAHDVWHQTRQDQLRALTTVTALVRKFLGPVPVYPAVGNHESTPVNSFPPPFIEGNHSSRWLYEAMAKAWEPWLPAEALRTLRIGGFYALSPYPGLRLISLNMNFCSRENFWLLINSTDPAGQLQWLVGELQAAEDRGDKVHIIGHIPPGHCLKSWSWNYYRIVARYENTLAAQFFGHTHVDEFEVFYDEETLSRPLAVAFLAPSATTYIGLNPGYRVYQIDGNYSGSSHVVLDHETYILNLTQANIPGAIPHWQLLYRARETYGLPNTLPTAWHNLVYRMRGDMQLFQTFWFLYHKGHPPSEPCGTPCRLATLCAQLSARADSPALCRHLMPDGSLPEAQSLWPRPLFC
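Fluorescence read-out (Ex 386 nm, Em 447 nm) after stopping the reaction at pH 10. Enzyme: ASM from human placenta; substrate HMU-PC0, 9 uM final; 60 min, 37 °C. Compound preincubation 10 min, ambient temperature.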
TDP1 cell CPT – DT40-hTDP1 cell growth loss with CPT. Potency, µM (top dose mostly 46.2 µM), without a hit: top-dose activity change, negative = growth inhibition, actives largely listed as inhibitors. chicken DT40 Tdp1-/-;hTDP1 cells + 20 nM CPT, ATP luminescence, 48 h. hit rate 12% among 420,000; note: potency is the fitted concentration of half-maximal effect; % is set by controls: 0 for no effect and ±100 for the full control effect; nearly all actives have a fitted effect of over 55% in size
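Cell growth measured by CellTiter-Glo luminescence after a minimum 48 h, 37 C compound exposure with 20 nM CPT in Tdp1-knockout DT40 cells stably expressing hTDP1, seeded 400/well; qHTS titration format.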
* = called active by the depositor; ! = not active in a repeat; [ ] = dose if it differs, or a comment. Unless noted, calls come from the whole dose curve; as a rule, active = well fitted curve in the direction sought with a large enough effect; inconclusive = small, poorly fitted or top-dose-only effect, or another doubt; inactive = no such curve, though single readings can be large; an effect the other way counts as inactive or inconclusive.

Screening Cc1ccc(NC(=S)NNC(=O)CCn2cc(C)cn2)cc1 returned TGFb SMAD3 inh 0.4%, HepG2 tox 3.5%, IL-1B inflam inh 20.9, DT40 TDP1 no CPT -9.9%, ASM inhibitor 4.7% and TDP1 cell CPT -0.8%.
Screening CCOC(=O)c1cccc(NC(=O)CCc2c(C)nc3cc(-c4ccc(Cl)cc4)nn3c2C)c1 returned TGFb SMAD3 inh -8.2%, HepG2 tox 4.0%, DT40 TDP1 no CPT 16.4µM* and TDP1 cell CPT 20.6µM*.
For Cc1ccc(S(=O)(=O)N2C[C@H]3n4c(=O)ccc(=O)n4C[C@H](OC(=O)NC4CC4)[C@@]3(O)C2)cc1 the results were TGFb SMAD3 inh 1.2%, HepG2 tox -5.7%, IL-1B inflam inh 17.0, DT40 TDP1 no CPT -12.1% and TDP1 cell CPT -12.6%.
`Cn1c(-c2ccc(S(=O)(=O)N3CCCC3)cc2)csc1=Nc1ccc(Cl)c(Cl)c1` gave TGFb SMAD3 inh inconclusive, HepG2 tox -32.4%, DT40 TDP1 no CPT 4.11µM* and TDP1 cell CPT 9.2µM*.
For CS(=O)(=O)c1nc(S(=O)(=O)c2ccc(Cl)cc2)c(NCCN2CCOCC2)s1 the results were TGFb SMAD3 inh -1.5%, HepG2 tox -1.9%, IL-1B inflam inh -52.0*, DT40 TDP1 no CPT 20.2%, ASM inhibitor -0.8% and TDP1 cell CPT -10.9%.
`Cc1ccc(NC(=O)CSc2ccc(-c3ccco3)nn2)c(C)c1` gave TGFb SMAD3 inh 13.1%, HepG2 tox -0.4%, IL-1B inflam inh 4.7, DT40 TDP1 no CPT inconclusive, ASM inhibitor -0.6% and TDP1 cell CPT inconclusive.
For COC(=O)c1cccc(Nc2c(-c3ccc(OC)cc3)nc3nc[nH]n23)c1 the results were TGFb SMAD3 inh -0.6%, HepG2 tox -17.2%, DT40 TDP1 no CPT inconclusive and TDP1 cell CPT 20.6µM*.
OCCCNc1ncnc2c1ncn2[C@H]1CN(Cc2ccncc2)C[C@@H](CO)O1 was read as TGFb SMAD3 inh 0.9%, HepG2 tox 14.9%, IL-1B inflam inh 24.2, DT40 TDP1 no CPT 0.8% and TDP1 cell CPT 18.7%.
O=C(NCCc1ccc(Cl)cc1)c1nnc(Cc2ccc(Cl)cc2)o1 was read as TGFb SMAD3 inh -6.5%, HepG2 tox -3.3%, IL-1B inflam inh -26.1, DT40 TDP1 no CPT -8.3%, ASM inhibitor 5.5% and TDP1 cell CPT -23.6%.
Screening Cc1cccc(N2CCN(C(=O)CCn3c(=O)[nH]c4ccsc4c3=O)CC2C)c1 (configuration not stated) returned TGFb SMAD3 inh 20.6%, HepG2 tox -6.3%, IL-1B inflam inh 4.3, DT40 TDP1 no CPT 10.3µM*, ASM inhibitor -4.0% and TDP1 cell CPT inconclusive.
Cc1ccc(S(=O)(=O)N(C)C)cc1NC(=S)NC(C)CCC(C)C (configuration not stated) was read as TGFb SMAD3 inh -29.8%, HepG2 tox -31.3%, IL-1B inflam inh 18.2, DT40 TDP1 no CPT 20.6µM*, ASM inhibitor -2.8% and TDP1 cell CPT 23.1µM*.
For COc1ccc(S(=O)(=O)n2nc(-c3ccco3)nc2NCc2ccc(C(C)C)cc2)cc1 the results were TGFb SMAD3 inh -5.0%, HepG2 tox -5.5%, DT40 TDP1 no CPT 23.1µM* and TDP1 cell CPT 18.4µM*.
Screening COc1ccc(OC)c(N2C(N)=C(C#N)C(c3ccc(OC)c(O)c3)C3=C2CC(C)(C)CC3=O)c1 (configuration not stated) returned TGFb SMAD3 inh 2.3%, HepG2 tox 3.9%, IL-1B inflam inh -8.3, DT40 TDP1 no CPT -17.2%, ASM inhibitor -0.6% and TDP1 cell CPT -20.5%.
For Cc1nc(NC(=O)c2cc3c(s2)CCCCC3)sc1C(=O)N(C)C the results were TGFb SMAD3 inh 14.2%, HepG2 tox -18.7%, IL-1B inflam inh -53.5*, DT40 TDP1 no CPT inconclusive, ASM inhibitor -3.2% and TDP1 cell CPT inconclusive.
`CCC/C=C/c1ccc(CN2C(C(C)C)C(=O)N(Cc3cn(Cc4ccco4)nn3)CCS2(=O)=O)cc1` (configuration not stated) gave TGFb SMAD3 inh 11.2µM*, HepG2 tox -108.6%, IL-1B inflam inh inconclusive, DT40 TDP1 no CPT 23.1µM* and TDP1 cell CPT inconclusive.
`Cc1ccc(-c2cc(C(=O)N3CCN(C4CCS(=O)(=O)C4)CC3)c3ccccc3n2)cc1` (configuration not stated) gave TGFb SMAD3 inh -18.7%, HepG2 tox -33.7%, IL-1B inflam inh inconclusive, DT40 TDP1 no CPT inconclusive, ASM inhibitor 2.0% and TDP1 cell CPT 13µM*.
Screening CCCCN1C(=O)/C(=C/C=C2\SCCN2C)SC1=S returned TGFb SMAD3 inh 33.1%, HepG2 tox 3.9%, IL-1B inflam inh -50.3*, DT40 TDP1 no CPT -70.8%, ASM inhibitor -25.1% and TDP1 cell CPT inconclusive.
Screening Cc1noc(C)c1C(=O)NCCc1ccc(Cl)cc1 returned TGFb SMAD3 inh -10.2%, HepG2 tox 0.3%, IL-1B inflam inh -2.3, DT40 TDP1 no CPT -6.3%, ASM inhibitor -0.4% and TDP1 cell CPT 4.6%.
For O=C(OCc1ccccc1)N1CCN(/[N+]([O-])=N/Oc2ccc([N+](=O)[O-])cc2[N+](=O)[O-])CC1 the results were TGFb SMAD3 inh inconclusive and HepG2 tox -107.7%.
`CCOC(=O)c1c(NC(=O)CNCCOC)sc2c1CCCC2` gave TGFb SMAD3 inh -5.9%, HepG2 tox -49.0%, IL-1B inflam inh -1.5, DT40 TDP1 no CPT 11.6µM*, ASM inhibitor -6.6% and TDP1 cell CPT inconclusive.
`Cc1cccc(NC(=O)Nc2nnc(N(C)C3CCCCC3)s2)c1C` gave TGFb SMAD3 inh -9.4%, HepG2 tox 9.6%, DT40 TDP1 no CPT inconclusive and TDP1 cell CPT -1.9%.
CCOc1cc(NS(=O)(=O)c2ccccc2)c(OCC)cc1NC(=O)c1ccco1 was read as TGFb SMAD3 inh 0.5%, HepG2 tox 3.7%, IL-1B inflam inh 0.0, DT40 TDP1 no CPT 25.9µM*, ASM inhibitor -1.1% and TDP1 cell CPT inconclusive.
COc1ccc(-c2ccnc(-n3ncc(C(=O)NC(C)(C)CO)c3C3CC3)n2)cc1F was read as DT40 TDP1 no CPT -5.2% and TDP1 cell CPT 14.2%[9.04 µM].
O=C(C[C@H]1C[C@H](C(=O)N2CCCCC2)[C@@]2(CCc3ccccc3)c3[nH]c4cc(-c5ccco5)ccc4c3CCN2C1=O)NCc1cccc(C(F)(F)F)c1 was read as TGFb SMAD3 inh -28.9%, HepG2 tox -4.6%, IL-1B inflam inh -1.3, DT40 TDP1 no CPT 20.6µM*, ASM inhibitor inconclusive and TDP1 cell CPT inconclusive.
Cc1ccc2ccc(C(Nc3cccc(C(F)(F)F)c3)c3cccnc3)c(O)c2n1 (configuration not stated) was read as TGFb SMAD3 inh -14.5%, HepG2 tox -0.6%, IL-1B inflam inh 59.6, DT40 TDP1 no CPT inconclusive, ASM inhibitor -10.6% and TDP1 cell CPT inconclusive.
CCOC(=O)c1c(NC(=O)CS(=O)(=O)c2cn(CC)c3ccccc23)sc2c1CCCCC2 was read as TGFb SMAD3 inh inconclusive, HepG2 tox -21.6%, IL-1B inflam inh 26.8, DT40 TDP1 no CPT inconclusive, ASM inhibitor -0.4% and TDP1 cell CPT 20.6µM*.
